About 2,000 (36%) of roughly 5,500 compounds were called active. Roughly 18% stayed inconclusive and do not appear here. Rule as the data show it: active = normalized growth mostly below about 0.91 (no sharp cut-off); inconclusive = no clear call, values can overlap the other calls; inactive = mostly above about 0.92. The list shows a part of the results.
Assay: chemical genetic growth profiling, strain panel (AID 1159580);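 also: tested at 20 µM; growth read once vehicle control cultures reached saturation at 30 °C; 1 = growth at the plate median or of vehicle wells; lower values mean less growth of the strain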
Conditions: growth OD

Measured: normalized growth

ClC(Cl)=C(c1ccc(Cl)cc1)c1ccc(Cl)cc1
inactive: S. cerevisiae deletion strains, locus YJR075W, strain HOC1, stronger effect = lower value 0.947 | S. cerevisiae deletion strains, locus YKL009W, strain mrt4, stronger effect = lower value 0.995 | S. cerevisiae deletion strains, locus YKL085W, strain MDH1 (second series), stronger effect = lower value 0.931 | S. cerevisiae deletion strains, locus YKL085W, strain MDH1, stronger effect = lower value 0.931 | S. cerevisiae deletion strains, locus YKL160W, strain elf1, stronger effect = lower value 0.998 | S. cerevisiae deletion strains, locus YKL190W, strain CNB1, stronger effect = lower value 0.966 | S. cerevisiae deletion strains, locus YKR001C, strain vps1, stronger effect = lower value 0.949 | S. cerevisiae deletion strains, locus YKR026C, strain gcn3, stronger effect = lower value 1 | S. cerevisiae deletion strains, locus YKR091W, strain srl3, stronger effect = lower value 0.985 | S. cerevisiae deletion strains, locus YLL001W, strain dnm1, stronger effect = lower value 0.996 | S. cerevisiae deletion strains, locus YLL026W, stronger effect = lower value 0.993 | S. cerevisiae deletion strains, locus YLL041C, strain sdh2, stronger effect = lower value 0.991 | S. cerevisiae deletion strains, locus YLR027C, strain aat2, stronger effect = lower value 1.01 | S. cerevisiae deletion strains, locus YLR058C, strain SHM2, stronger effect = lower value 0.962 | S. cerevisiae deletion strains, locus YLR102C, strain apc9, stronger effect = lower value 0.954 | S. cerevisiae deletion strains, locus YLR113W, strain HOG1, stronger effect = lower value 0.979 | S. cerevisiae deletion strains, locus YLR221C, strain rsa3, stronger effect = lower value 0.994 | S. cerevisiae deletion strains, locus YLR258W, strain gsy2, stronger effect = lower value 0.985 | S. cerevisiae deletion strains, locus YLR262C, strain YPT6 (second series), stronger effect = lower value 1.04 | S. cerevisiae deletion strains, locus YLR262C, strain YPT6, stronger effect = lower value 0.652 | S. cerevisiae deletion strains, locus YLR268W, strain sec22, stronger effect = lower value 0.969 | S. cerevisiae deletion strains, locus YLR320W, strain mms22, stronger effect = lower value 0.967 | S. cerevisiae deletion strains, locus YLR330W, strain CHS5, stronger effect = lower value 0.962 | S. cerevisiae deletion strains, locus YLR342W, strain FKS1 (second series), stronger effect = lower value 0.879 | S. cerevisiae deletion strains, locus YLR342W, strain FKS1, stronger effect = lower value 0.983 | S. cerevisiae deletion strains, locus YLR357W, strain rsc2, stronger effect = lower value 1 | S. cerevisiae deletion strains, locus YLR370C, strain arc18, stronger effect = lower value 0.996 | S. cerevisiae deletion strains, locus YLR371W, strain rom2, stronger effect = lower value 0.953 | S. cerevisiae deletion strains, locus YLR384C, strain iki3, stronger effect = lower value 0.987 | S. cerevisiae deletion strains, locus YLR418C, strain cdc73, stronger effect = lower value 0.905 | S. cerevisiae deletion strains, locus YML016C, strain PPZ1, stronger effect = lower value 0.946 | S. cerevisiae deletion strains, locus YML032C, strain rad52, stronger effect = lower value 0.949 | S. cerevisiae deletion strains, locus YML120C, strain ndi1, stronger effect = lower value 0.988 | S. cerevisiae deletion strains, locus YML124C, strain tub3, stronger effect = lower value 0.942 | S. cerevisiae deletion strains, locus YMR058W, strain fet3, stronger effect = lower value 0.996 | S. cerevisiae deletion strains, locus YMR078C, strain ctf18, stronger effect = lower value 0.925 | S. cerevisiae deletion strains, locus YMR125W, strain sto1, stronger effect = lower value 0.988 | S. cerevisiae deletion strains, locus YMR129W, stronger effect = lower value 0.997 | S. cerevisiae deletion strains, locus YMR205C, strain PFK2, stronger effect = lower value 0.959 | S. cerevisiae deletion strains, locus YMR223W, strain ubp8, stronger effect = lower value 0.964 | S. cerevisiae deletion strains, locus YMR231W, strain pep5, stronger effect = lower value 0.999 | S. cerevisiae deletion strains, locus YMR263W, strain SAP30, stronger effect = lower value 0.96 | S. cerevisiae deletion strains, locus YMR307W, strain GAS1, stronger effect = lower value 0.978 | S. cerevisiae deletion strains, locus YNL067W, strain RPL9B, stronger effect = lower value 0.974 | S. cerevisiae deletion strains, locus YNL071W, strain lat1, stronger effect = lower value 1 | S. cerevisiae deletion strains, locus YNL128W, strain TEP1, stronger effect = lower value 0.973 | S. cerevisiae deletion strains, locus YNL153C, strain GIM3, stronger effect = lower value 0.98 | S. cerevisiae deletion strains, locus YNL183C, strain NPR1, stronger effect = lower value 0.986 | S. cerevisiae deletion strains, locus YNL209W, strain ssb2, stronger effect = lower value 0.994 | S. cerevisiae deletion strains, locus YNL233W, strain BNI4, stronger effect = lower value 0.981 | S. cerevisiae deletion strains, locus YNL248C, strain rpa49, stronger effect = lower value 0.993 | S. cerevisiae deletion strains, locus YNL250W, strain rad50, stronger effect = lower value 0.917 | S. cerevisiae deletion strains, locus YNL271C, strain bni1, stronger effect = lower value 0.957 | S. cerevisiae deletion strains, locus YNL298W, strain CLA4, stronger effect = lower value 0.953 | S. cerevisiae deletion strains, locus YNL322C, strain KRE1 (second series), stronger effect = lower value 0.989 | S. cerevisiae deletion strains, locus YNL322C, strain KRE1, stronger effect = lower value 0.963 | S. cerevisiae deletion strains, locus YNR049C, strain mso1, stronger effect = lower value 0.994 | S. cerevisiae deletion strains, locus YNR052C, strain pop2, stronger effect = lower value 0.954 | S. cerevisiae deletion strains, locus YOL006C, strain TOP1, stronger effect = lower value 1.01 | S. cerevisiae deletion strains, locus YOL012C, strain htz1 0.487 | S. cerevisiae deletion strains, locus YOL147C, strain pex11, stronger effect = lower value 0.946 | S. cerevisiae deletion strains, locus YOR001W, strain rrp6, stronger effect = lower value 0.989 | S. cerevisiae deletion strains, locus YOR061W, strain CKA2, stronger effect = lower value 0.957 | S. cerevisiae deletion strains, locus YOR069W, strain VPS5, stronger effect = lower value 0.955 | S. cerevisiae deletion strains, locus YOR070C, strain gyp1, stronger effect = lower value 1 | S. cerevisiae deletion strains, locus YOR080W, strain dia2, stronger effect = lower value 0.988 | S. cerevisiae deletion strains, locus YOR083W, strain WHI5, stronger effect = lower value 0.994 | S. cerevisiae deletion strains, locus YOR106W, strain vam3, stronger effect = lower value 1 | S. cerevisiae deletion strains, locus YOR136W, strain idh2, stronger effect = lower value 0.96 | S. cerevisiae deletion strains, locus YOR144C, strain elg1, stronger effect = lower value 0.952 | S. cerevisiae deletion strains, locus YOR184W, strain ser1, stronger effect = lower value 0.954 | S. cerevisiae deletion strains, locus YOR231W, strain MKK1, stronger effect = lower value 1.04 | S. cerevisiae deletion strains, locus YOR265W, strain rbl2, stronger effect = lower value 0.992 | S. cerevisiae deletion strains, locus YOR270C, strain vph1, stronger effect = lower value 0.978 | S. cerevisiae deletion strains, locus YOR290C, strain snf2, stronger effect = lower value 0.99 | S. cerevisiae deletion strains, locus YOR316C, strain cot1, stronger effect = lower value 0.945 | S. cerevisiae deletion strains, locus YPL051W, strain arl3, stronger effect = lower value 0.989 | S. cerevisiae deletion strains, locus YPL055C, strain LGE1, stronger effect = lower value 0.983 | S. cerevisiae deletion strains, locus YPL078C, strain atp4, stronger effect = lower value 0.991 | S. cerevisiae deletion strains, locus YPL106C, strain sse1, stronger effect = lower value 0.991 | S. cerevisiae deletion strains, locus YPL240C, strain hsp82, stronger effect = lower value 0.989 | S. cerevisiae deletion strains, locus YPL241C, strain CIN2, stronger effect = lower value 0.973 | S. cerevisiae deletion strains, locus YPL256C, strain CLN2, stronger effect = lower value 1.05 | S. cerevisiae deletion strains, locus YPR119W, strain clb2, stronger effect = lower value 0.932 | S. cerevisiae deletion strains, locus YPR141C, strain kar3, stronger effect = lower value 0.93 | S. cerevisiae deletion strains, locus YPR163C, strain tif3, stronger effect = lower value 0.952 | S. cerevisiae deletion strains, locus YPR167C, strain met16, stronger effect = lower value 0.942 | S. cerevisiae deletion strains, strain wtn01, stronger effect = lower value 0.936 | S. cerevisiae strains, strain wild type, stronger effect = lower value 0.958
active: S. cerevisiae deletion strains, locus YKL068W, stronger effect = lower value 0.94 | S. cerevisiae deletion strains, locus YLR039C, strain RIC1, stronger effect = lower value 0.637 | S. cerevisiae deletion strains, locus YNL307C, strain MCK1, stronger effect = lower value 0.841
